Molecules are shown by their SMILES. Where “and” joins values, the source holds several entries; their conditions need not be identical. Equal entries are not always repeated.

Assay [1] deals with Dual specificity protein kinase CLK3 (Homo sapiens) (UniProt P49761). The following applies: at 1 µM.
The target of assay [2] is Dual specificity tyrosine-phosphorylation-regulated kinase 1A (Homo sapiens) (UniProt Q13627). The following applies: at 0.1 µM.
Assay [3] shares this target. The following applies: at 1 µM.
Assay [4] concerns the target Dual specificity tyrosine-phosphorylation-regulated kinase 1B (Homo sapiens) (UniProt Q9Y463). The following applies: at 0.1 µM.
Assay [5] has the same target. To be noted: at 1 µM.
Assay [6] concerns the target T1, Dual specificity tyrosine-phosphorylation-regulated kinase 2 (Homo sapiens) (UniProt Q92630).
T1 sequence (whole entry): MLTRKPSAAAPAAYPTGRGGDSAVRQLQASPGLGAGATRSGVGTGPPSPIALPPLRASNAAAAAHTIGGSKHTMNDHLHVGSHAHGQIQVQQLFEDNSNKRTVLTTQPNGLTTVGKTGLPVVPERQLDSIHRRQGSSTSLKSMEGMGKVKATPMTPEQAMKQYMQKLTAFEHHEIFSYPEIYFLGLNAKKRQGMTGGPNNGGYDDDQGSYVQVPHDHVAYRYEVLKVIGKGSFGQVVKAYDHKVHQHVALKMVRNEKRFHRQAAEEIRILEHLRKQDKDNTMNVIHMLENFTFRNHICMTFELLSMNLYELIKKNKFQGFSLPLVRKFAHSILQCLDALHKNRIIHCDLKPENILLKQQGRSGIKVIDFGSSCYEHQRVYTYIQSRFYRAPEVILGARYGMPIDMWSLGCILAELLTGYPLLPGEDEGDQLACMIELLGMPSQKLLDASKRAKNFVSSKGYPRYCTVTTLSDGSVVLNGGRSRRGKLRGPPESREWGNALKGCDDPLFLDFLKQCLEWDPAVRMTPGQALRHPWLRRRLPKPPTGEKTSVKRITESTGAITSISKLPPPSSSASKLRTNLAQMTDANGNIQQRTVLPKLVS
The following applies: at 0.1 µM.

For assay [7], the target named is T1, Dual specificity tyrosine-phosphorylation-regulated kinase 2 (Homo sapiens). To be noted: at 1 µM.
For assay [8], the target named is Glycogen synthase kinase-3 alpha (Homo sapiens) (UniProt P49840). The following applies: at 0.1 µM.
Glycogen synthase kinase-3 alpha (Homo sapiens), sequence (P49840 2-483 limits assumed): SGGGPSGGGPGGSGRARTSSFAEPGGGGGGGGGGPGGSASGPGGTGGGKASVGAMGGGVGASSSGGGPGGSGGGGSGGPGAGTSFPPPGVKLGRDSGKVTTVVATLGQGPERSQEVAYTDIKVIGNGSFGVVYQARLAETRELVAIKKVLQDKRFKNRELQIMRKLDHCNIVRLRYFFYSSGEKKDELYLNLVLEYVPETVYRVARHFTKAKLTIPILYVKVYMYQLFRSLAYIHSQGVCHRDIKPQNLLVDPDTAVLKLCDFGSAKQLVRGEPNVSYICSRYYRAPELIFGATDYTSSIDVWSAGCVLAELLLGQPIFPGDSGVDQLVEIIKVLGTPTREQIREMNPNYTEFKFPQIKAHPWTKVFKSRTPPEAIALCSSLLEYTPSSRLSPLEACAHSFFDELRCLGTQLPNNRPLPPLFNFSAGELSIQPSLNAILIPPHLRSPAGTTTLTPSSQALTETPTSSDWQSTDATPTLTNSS
Assay [9] has the same target. The following applies: at 1 µM.
Assay [10] deals with Glycogen synthase kinase-3 beta (Homo sapiens) (UniProt P49841). The following applies: at 0.1 µM.
Glycogen synthase kinase-3 beta (Homo sapiens), sequence (P49841 whole entry, looked up): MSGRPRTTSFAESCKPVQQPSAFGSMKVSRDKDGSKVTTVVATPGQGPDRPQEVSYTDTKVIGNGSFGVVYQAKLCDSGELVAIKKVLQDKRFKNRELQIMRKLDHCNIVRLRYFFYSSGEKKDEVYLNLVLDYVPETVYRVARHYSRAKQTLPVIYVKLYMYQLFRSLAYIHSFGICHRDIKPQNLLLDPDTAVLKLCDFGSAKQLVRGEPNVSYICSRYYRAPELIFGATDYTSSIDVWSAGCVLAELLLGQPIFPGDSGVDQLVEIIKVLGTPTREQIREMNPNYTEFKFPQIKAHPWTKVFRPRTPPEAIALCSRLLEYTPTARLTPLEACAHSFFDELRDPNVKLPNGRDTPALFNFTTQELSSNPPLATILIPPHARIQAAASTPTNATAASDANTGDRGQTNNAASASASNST

Dual specificity tyrosine-phosphorylation-regulated kinase 1B (Homo sapiens), sequence (Q9Y463 whole entry, looked up): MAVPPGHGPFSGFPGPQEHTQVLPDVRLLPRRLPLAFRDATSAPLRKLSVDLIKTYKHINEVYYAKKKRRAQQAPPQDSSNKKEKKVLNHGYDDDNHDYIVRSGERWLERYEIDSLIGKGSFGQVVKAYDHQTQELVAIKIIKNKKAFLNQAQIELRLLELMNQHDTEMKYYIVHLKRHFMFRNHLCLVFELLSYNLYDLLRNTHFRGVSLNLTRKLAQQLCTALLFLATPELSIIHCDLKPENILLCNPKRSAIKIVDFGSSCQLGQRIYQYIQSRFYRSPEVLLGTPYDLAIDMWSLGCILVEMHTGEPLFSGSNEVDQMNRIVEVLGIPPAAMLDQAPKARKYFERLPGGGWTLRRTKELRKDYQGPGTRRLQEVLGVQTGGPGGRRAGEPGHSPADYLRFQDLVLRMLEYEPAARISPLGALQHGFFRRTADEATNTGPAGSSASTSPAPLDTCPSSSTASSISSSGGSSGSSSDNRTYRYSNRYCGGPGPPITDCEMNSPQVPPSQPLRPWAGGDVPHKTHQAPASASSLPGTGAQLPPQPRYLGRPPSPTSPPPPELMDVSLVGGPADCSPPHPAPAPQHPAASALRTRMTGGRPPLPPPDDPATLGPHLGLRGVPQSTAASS
Dual specificity protein kinase CLK3 (Homo sapiens), sequence (P49761 whole entry, looked up): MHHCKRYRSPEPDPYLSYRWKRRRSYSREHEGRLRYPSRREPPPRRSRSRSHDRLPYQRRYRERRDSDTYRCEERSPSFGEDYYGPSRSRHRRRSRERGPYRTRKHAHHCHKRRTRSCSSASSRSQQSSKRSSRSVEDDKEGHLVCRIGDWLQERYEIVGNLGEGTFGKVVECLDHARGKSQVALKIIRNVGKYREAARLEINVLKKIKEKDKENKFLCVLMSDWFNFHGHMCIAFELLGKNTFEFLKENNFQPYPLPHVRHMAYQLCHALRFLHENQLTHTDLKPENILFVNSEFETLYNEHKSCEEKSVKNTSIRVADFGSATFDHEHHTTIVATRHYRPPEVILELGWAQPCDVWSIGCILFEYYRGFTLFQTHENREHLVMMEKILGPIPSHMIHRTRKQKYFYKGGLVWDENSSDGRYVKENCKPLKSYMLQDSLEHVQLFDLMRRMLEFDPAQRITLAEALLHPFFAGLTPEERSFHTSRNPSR

With `OCCCNc1nccc(-c2c(-c3ccc(F)cc3)nn3cc(C(F)(F)F)ccc23)n1`, the inhibition was 0.7% in [1]; 1.47% in assay [2]; 6.36% in assay [3]; 1.89% in assay [4]; 3.86% in [5]; 2.33% in assay [6]. The inhibition was found to be 3.97% in assay [7], 7.04% in assay [8], 18.2% in assay [9] and 8.01% in assay [10].
On to `CS(=O)(=O)Nc1ccc(-c2cc(-c3ccccc3)cc(C(N)=O)c2N)cc1`, for which the inhibition in [1] was -0.57%; in assay [2], 0.57%; in assay [3], 4.13%; in assay [4] it was 0.32%; in assay [5], 1.12%; in [6], 0.61%. Besides, the inhibition in assay [7] is 2.18%; in [8], 1.48%; in assay [9], 3.56%; in assay [10], 0.94%.
For the molecule `CS(=O)(=O)CCNCc1ccoc1-c1ccc2ncnc(Nc3ccc(OCc4ccccc4)cc3)c2c1`, the inhibition is -0.94% in assay [1]; 1.18% in assay [2]; 2.26% in [3]; -1.48% in assay [4]; -0.06% in [5]; 0.79% in assay [6]. The inhibition in [7] is -1.66%; in [8], 4.65%; in [9], 5.47%; in [10], 2.8%.
In the case of `CN1CCC(n2cnc(-c3ccc(F)cc3)c2-c2ccnc(NCCO)n2)CC1`, the inhibition in assay [1] is 3.15%; in assay [2] it was 3.36%; in assay [3], 3.78%; in [4] it was -0.1%; in assay [5], 1.43%; in assay [6], 2.57%. Moreover, the inhibition stood at 3.9% in assay [7], 3.17% in assay [8], 5.09% in [9] and 3.17% in assay [10].
For the molecule `NS(=O)(=O)c1ccc(N/N=C2\C(=O)Nc3ccc(C(=O)NCc4ccncc4)cc32)cc1`, the inhibition in assay [1] was found to be 3.91%; in assay [2], 2.11%; in assay [3], 9.79%; in assay [4], 1.01%; in assay [5], 11.3%; in assay [6] it was 2.69%. For the same molecule, the inhibition came to 8.09% in assay [7], 35.3% in assay [8], 75.7% in [9] and 38.4% in assay [10].
Turning to `CCn1c(-c2nonc2N)nc2cncc(C(=O)NCCNC)c21`, the inhibition in assay [1] is 9.74%; in assay [2] it was 20.8%; in [3], 72.4%; in assay [4] it was 9.71%; in assay [5], 54.7%; in assay [6] it was 7.99%. Besides, the inhibition in [7] turned out to be 37.2%; in [8] it was 10.2%; in assay [9], 49.7%; in assay [10], 6.83%.
Regarding `Cc1nnc(-c2cccc(-c3ccc(C(=O)NCC4CC4)cc3)c2)o1`, the inhibition came to 2.8% in assay [1]; 3% in [2]; 6.39% in [3]; 0.21% in [4]; 1.06% in assay [5]; 3.15% in assay [6]. The inhibition in assay [7] came to 5.04%; in [8] it was 4.33%; in [9] it was 14.8%; in assay [10], 3.05%.
Turning to `O=C(O[C@H]1CN[C@H](C#Cc2cc3ncnc(Nc4ccc5c(cnn5Cc5ccccc5)c4)c3s2)C1)N1CCOCC1`, the inhibition was -0.49% in assay [1]; -4.04% in [2]; -3.74% in [3]; -1.09% in [4]; -0.85% in assay [5]; -0.74% in assay [6]. Besides, the inhibition in [7] is -3.59%; in [8] it was 1.95%; in [9], 3.19%; in [10], 1.44%.
In the case of `CN(C)CCNC(=O)Nc1ccc(N(C)c2ccnc(Nc3ccc(CS(C)(=O)=O)cc3)n2)cc1`, the inhibition was found to be 2.89% in [1]; 2.86% in assay [2]; 5.24% in assay [3]; 1.37% in [4]; 1.57% in assay [5]; 2.66% in assay [6]. Besides, the inhibition was determined as 4.33% in [7], 1.56% in assay [8], 4.32% in assay [9] and 0.61% in assay [10].
As for `CCOc1ccc2c(-c3ccnc(Nc4cc(OC)cc(C(F)(F)F)c4)n3)cnn2n1`, the inhibition in [1] is 21.8%; in assay [2], 5.33%; in [3] it was 21.6%; in assay [4], 8.29%; in assay [5], 38.8%; in assay [6], 1.12%. For the same molecule, the inhibition worked out at 5.62% in [7], 9.42% in [8], 30.3% in [9] and 9.12% in assay [10].
With `Nc1nccc(-c2c(-c3ccc(F)cc3)ncn2C2CCNCC2)n1`, the inhibition in assay [1] was 1.14% and 2.38%; in assay [2], 0.55% and 2.23%; in [3] it was 3.87% and 4.35%; in assay [4], 2.09% and 2.37%; in assay [5], 5.26% and 3.56%; in [6], -3.5% and -0.2%. The inhibition in assay [7] is 1.66% and -0.95%; in [8], 0.13% and 1.29%; in assay [9] it was 2.91% and 3.54%; in [10], -1.49% and 2.54%.
As for `CS(=O)(=O)CCNCc1ccc(-c2ccc3ncnc(Nc4ccc(OCc5ccccc5)cc4)c3c2)o1`, the inhibition in assay [1] was 0.48%; in assay [2] it was 1.93%; in assay [3] it was 4.22%; in assay [4] it was -0.07%; in assay [5] it was 1.88%; in assay [6], 5.3%. The inhibition came out at 2.62% in assay [7], 2.32% in assay [8], 3.44% in assay [9] and 1.65% in [10].
On to `c1ccc(-c2n[nH]cc2-c2ccnc(-c3ccc(OCCn4ccnc4)cc3)c2)nc1`, for which the inhibition in assay [1] was 0.82%; in assay [2], 3.79%; in assay [3], 5.07%; in assay [4] it was 0.31%; in assay [5] it was 0.62%; in [6], -0.06%. The inhibition was determined as 0.1% in assay [7], 1.15% in assay [8], 3.28% in [9] and 1.16% in assay [10].
`CCN1CCC(C(=O)Nc2n[nH]c3nnc(-c4cccc(F)c4F)cc23)CC1`: the inhibition in assay [1] is 0.77%; in assay [2] it was 14.4%; in assay [3], 61%; in assay [4], 12.9%; in [5] it was 54.3%; in assay [6] it was -0.03%. Further, the inhibition in assay [7] is 2.26%; in assay [8], 85.3%; in assay [9], 89.9%; in [10], 80.9%.
Turning to `CCS(=O)(=O)c1ccc(OC)c(Nc2ncc(-c3cccc(C(C)=O)c3)o2)c1`, the inhibition in assay [1] amounted to 5.96%; in assay [2], 6.12%; in assay [3] it was 35.4%; in assay [4] it was 4.09%; in assay [5] it was 33.2%; in [6], 2.2%. Further, the inhibition in assay [7] turned out to be 5.6%; in assay [8], 3.75%; in assay [9], 11.3%; in assay [10], 4.38%.

Usually inhibition stands for the relative decrease from the control value, in per cent.
